aSyn 5UTR act – Activators via SNCA 5'UTR binding, MLPCN. alpha-synuclein 5'UTR reporter, activators screen. AID 1814. actives 7.1% (n = 300,000). activity score, % (tested at 7.5 µM), hits read low; in the data active means activity score below about -60%
Large screens that a line does not name were inactive. The list is a sample of the results.

C/C(NC(=O)c1cccc(F)c1)=C1/C(=O)C[C@@H]2[C@H]1C2(C)C	aSyn 5UTR act -183.4
O=C(NC(=S)NC1CCCC1)c1ccccc1	aSyn 5UTR act -126
Clc1ccc(-c2noc(CCCc3ccccc3)n2)cc1	aSyn 5UTR act -97.3
COc1ccc(Oc2ccc(-c3ccn[nH]3)cc2)cc1	aSyn 5UTR act -76.2
COc1ccc(/C=N/NC(=O)c2[nH]c3ccc(Br)cc3c2-c2ccccc2)cc1	none
CC(Oc1ccccc1)C(=O)NC1=NCCS1 (stereo not given)	aSyn 5UTR act -108
COc1ccccc1C(=O)C1CCCN(C(=O)Nc2ccccc2F)C1 (stereo not given)	aSyn 5UTR act -64
Cc1ccc(CNC(=O)C2CC(c3cccc([N+](=O)[O-])c3)=NO2)o1 (stereo not given)	aSyn 5UTR act -88
O=C(COC(=O)c1cccc(O)c1)c1ccccc1	aSyn 5UTR act -69.5
OC1CCN(Cc2ccc(OCc3ccccc3)cc2)CC1	aSyn 5UTR act -70
Cc1cc(C(=O)NNC(=S)NC2CCCCC2)cs1	aSyn 5UTR act -77
C=CCNC(=O)c1ccc(-c2cccc([N+](=O)[O-])c2)o1	aSyn 5UTR act -115
COCCN(C(=O)COC(=O)/C=C/c1ccccc1Cl)c1c(N)n(Cc2ccccc2)c(=O)[nH]c1=O	aSyn 5UTR act -92
Cc1ccc(NC(=O)CSc2nnc(-c3cccs3)o2)cc1S(=O)(=O)N(C)C	aSyn 5UTR act -164.3
S=C(Nc1ccc(Br)cc1Cl)N1CCCC1	aSyn 5UTR act -91
COc1cc(OC)c(C(=O)Nc2cccc(C(C)=O)c2)cc1OC	aSyn 5UTR act -78
CC1CCc2c(nc3ncnn3c2NCCc2ccccc2F)C1 (stereo not given)	aSyn 5UTR act -69
COCCn1c(C)cc(C(=O)COC(=O)c2ccccc2Br)c1C	none
C(=N\Nc1nc2ccccc2s1)/c1ccc2c(c1)OCO2	aSyn 5UTR act -189.6
O=C(NCc1csc(-c2cccs2)n1)c1ccsc1	aSyn 5UTR act -112
O=C(Nc1ccc2nc3n(c(=O)c2c1)CCCCC3)c1c(F)ccc([N+](=O)[O-])c1F	none
Cc1ccnc(N/N=C/c2ccccc2)n1	aSyn 5UTR act -90
Cc1nc2cc(NC(=O)NCCC3=CCCCC3)ccc2o1	aSyn 5UTR act -151
CC(C)(C)SCCNC(=O)Nc1ccccc1	aSyn 5UTR act -87
O=C(Cc1cccs1)N/N=C/C(Br)=C/c1ccccc1	aSyn 5UTR act -258
Nc1ccc(Oc2cccc(Oc3ccc(N)cc3)c2)cc1	none
Cc1ccc(-c2cc(-c3ccccc3O)nc(N/N=C/c3cccnc3)n2)cc1	aSyn 5UTR act -100
O=C(Cc1ccc(Cl)cc1)Nc1ncc([N+](=O)[O-])s1	aSyn 5UTR act -131.1
c1ccc(-c2noc(CCC3CCCC3)n2)cc1	aSyn 5UTR act -121
CCCCCC(=O)Nc1ccc2ccccc2c1	aSyn 5UTR act -175
O=C(Nc1ccc(-c2nc3ccccc3[nH]2)cc1)c1ccc2c(c1)OCO2	aSyn 5UTR act -102
O=C(Nc1ccc(NC(=O)C2CC2)nc1)c1cccc(F)c1	aSyn 5UTR act -161
CC(/C=N/NC(=O)c1nn(C)c(C)c1Br)=C\c1ccccc1	aSyn 5UTR act -122
O=[N+]([O-])c1ccccc1NCCNc1ncc(C(F)(F)F)cc1Cl	aSyn 5UTR act -77
CCOc1ccc2nc(NC(=O)Cc3cccs3)sc2c1	aSyn 5UTR act -137
COCCNC(=O)C(c1ccncc1)N(Cc1ccccc1)C(=O)Cn1nnc2ccccc21 (stereo not given)	aSyn 5UTR act -82
COc1cc(-c2ccc(NC(=O)NC3CC3)c(OC)c2)ccc1NC(=O)NC1CC1	aSyn 5UTR act -99
O=C(c1ccco1)N1CCN(c2nc3ccsc3c(=O)s2)CC1	aSyn 5UTR act -98
Cc1ccc(C(=O)N/C(N)=N/c2nc3ccccc3o2)cc1	aSyn 5UTR act -114
Cc1[nH]n(-c2ccccc2)c(=O)c1N=Nc1ccc(F)cc1	aSyn 5UTR act -80.6
CCOc1ccc(NC(=O)c2ccccc2SC)cc1	aSyn 5UTR act -110
CC(C)NC(=S)N/N=C/c1c[nH]c2ccccc12	aSyn 5UTR act -124
Cn1cccc1C(=O)OCC(=O)Nc1ccc2c(c1)CCC2	aSyn 5UTR act -138
O=C(Cc1ccccc1)Nc1nc2ccccc2s1	aSyn 5UTR act -102
COc1ccc(/C=C/C(=O)Nc2cc(C)on2)cc1	aSyn 5UTR act -216
Cc1ccc(-c2nc(C=Nc3ccccc3)c(O)o2)cc1	aSyn 5UTR act -101.7
COc1ccc(C2=Nn3c(nnc3-c3ccco3)SC2)cc1OC	none
CCc1ccc2nc(NC(=O)CCCc3cccs3)sc2c1	aSyn 5UTR act -81
O=C(NCC1CCOCC1)c1ccc2nc(Cc3cccc(Cl)c3)oc2c1	aSyn 5UTR act -79
CCOC(=O)c1ccc(COc2ccc(C(C)C)cc2)o1	aSyn 5UTR act -129
COc1cccc(NC(=O)Nc2ccc(C)c(Cl)c2)c1	aSyn 5UTR act -157
CC(C)c1ccc(-c2cc(C(=O)NN3CCN(C)CC3)c3ccccc3n2)cc1	aSyn 5UTR act -117
COc1ccc(/C=C/C2=NC(=C\N(C)C)/C(=O)O2)cc1	aSyn 5UTR act -151
COc1ccc(-c2nn(-c3ccccc3)cc2C(=O)NC(=S)NNC(=O)c2ccncc2)cc1	none
Cc1ccc(C)c(NC(=S)NC(NC(=O)Cc2cccc3ccccc23)C(Cl)(Cl)Cl)c1 (stereo not given)	none
C=CCn1c(C)cc(C(=O)CSc2nc3ccccc3o2)c1C	aSyn 5UTR act -137
O=C(NCC1COc2ccccc2O1)c1ccc(Cl)cc1 (stereo not given)	aSyn 5UTR act -93
CC(C)(C)c1ccc(OCc2ccc(C(=O)N/N=C/c3ccc([N+](=O)[O-])cc3)o2)cc1	aSyn 5UTR act -137.7
Cc1ccc2c(CN3CCC(C)CC3)cc(=O)oc2c1C	aSyn 5UTR act -125.6
CC(C)(C)c1ccc(-c2cc(N)n[nH]2)cc1	none
CCN(Cc1ccccc1)c1ccc(/C=N/N=C(N)N)cc1	none
COc1ccc(NC(=O)Nc2cc3oc4ccccc4c3cc2OC)cc1	aSyn 5UTR act -152
COc1ccc(/C(N)=N/OC(=O)c2cccc([N+](=O)[O-])c2C)cc1	aSyn 5UTR act -113.1
Cn1ccnc1SCC(=O)c1ccc(O)cc1	aSyn 5UTR act -65.2
COc1cc(O)cc(O)c1C(=O)/C=C/c1ccccc1	aSyn 5UTR act -140
Cc1ccc(NC(=O)c2ccc(OC(=O)c3cc4ccccc4o3)cc2)cc1	aSyn 5UTR act -124
COC(=O)c1sccc1NC(=O)c1ccc2c(c1)OCO2	aSyn 5UTR act -91
CCCCn1cnc2c(cnn2-c2ccc(Cl)cc2)c1=O	aSyn 5UTR act -108.6
CCn1c(SCC(=O)c2ccc(Cl)cc2)nnc1C(C)C	aSyn 5UTR act -76.2
O=C(OCc1ccccc1F)c1ccc2c(c1)-c1ccccc1C2=O	aSyn 5UTR act -121.2
CCCCN(C)S(=O)(=O)c1ccc(C(=O)N(CCN(C)C)c2nc3ccc(C)cc3s2)cc1	aSyn 5UTR act -74.4
Cn1c(=NC(=O)C2=NNC(=O)CC2)sc2ccccc21	none
O=C(CCN1CCc2ccccc21)c1ccc2c(c1)OCCO2	aSyn 5UTR act -154.7
O=c1[nH]c2ccccc2nc1/C=C(\O)c1cccs1	aSyn 5UTR act -174.0
O=C(Nc1cc2nn(-c3ccccc3)nc2cc1Cl)c1ccco1	aSyn 5UTR act -129
c1ccc(-c2n[nH]c(-c3ccccn3)n2)cc1	aSyn 5UTR act -114
Cc1ccccc1NC(=O)c1ccccc1O	aSyn 5UTR act -118
Cc1ccccc1-c1nc(-c2ccc(NC(=O)c3ccc4c(c3)OCO4)cc2)no1	aSyn 5UTR act -71
COc1cccc(N2CCN(C(=O)c3ccc4nc(N5CCC(C)CC5)sc4c3)CC2)c1	aSyn 5UTR act -156.8
Clc1ccccc1/C=C/c1ccnc2ccccc12	aSyn 5UTR act -109
CC(=O)c1ccc(NC(=S)NC(=O)/C=C/c2ccccc2)cc1	aSyn 5UTR act -104

Screening results as filed in PubChem BioAssay.
